# Results published in paper PMC7862700, “An all-to-all approach to the identification of sequence-specific readers for epigenetic DNA modifications on cytosine”.
# Target: T1, FLI1 (Homo sapiens, UniProt Q01543 1-452)
# T1 sequence: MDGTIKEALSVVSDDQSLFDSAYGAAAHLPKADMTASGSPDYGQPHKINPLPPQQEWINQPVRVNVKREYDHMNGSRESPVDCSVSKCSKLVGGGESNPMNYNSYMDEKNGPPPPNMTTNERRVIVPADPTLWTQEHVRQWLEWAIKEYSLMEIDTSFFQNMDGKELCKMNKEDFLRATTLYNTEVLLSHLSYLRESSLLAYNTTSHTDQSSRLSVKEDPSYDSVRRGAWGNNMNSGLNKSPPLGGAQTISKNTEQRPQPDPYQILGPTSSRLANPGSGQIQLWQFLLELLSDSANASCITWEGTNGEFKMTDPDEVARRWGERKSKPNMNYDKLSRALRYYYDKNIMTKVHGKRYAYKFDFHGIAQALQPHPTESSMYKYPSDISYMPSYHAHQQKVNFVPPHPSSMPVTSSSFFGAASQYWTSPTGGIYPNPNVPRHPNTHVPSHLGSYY
# Experiment: DAPPL (digital affinity profiling via proximity ligation, sequencing); 10 mM Tris-HCl pH 7.5, 50 mM NaCl, 1 mM DTT, 4% glycerol, room temperature, 30 min; GST-TFs on glutathione beads, 16-mer random dsDNA library, 0.1% formaldehyde crosslink after washing; high values mean tight binding
# Conditions: protein: recombinant; tags: N-terminal GST; dsDNA, one strand shown
# In short: (§1)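 The binding signal reported is, for every hexamer, its read frequency for a factor over its read frequency for the tag-only sample. Reads came from pools of yeast-expressed, GST-fused human transcription factors on glutathione beads, barcoded with DNA and mixed with that sample, which were incubated with 200 nmole of a random double-stranded 16-mer DNA library in Tris/NaCl/DTT/glycerol buffer at room temperature for 30 min. After washing, the pools were crosslinked with 0.1% formaldehyde, proximity-ligated with BsaI/T4 ligase for 1 h at 37 °C, PCR-amplified and sequenced on an Illumina NextSeq500.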
row,Sequence,binding signal
1,TTTTAG,"1.2 fold enrichment (6-mer frequency, TF over GST control)"
2,TGTACC,"1.42 fold enrichment (6-mer frequency, TF over GST control)"
3,CCCTAA,"1.16 fold enrichment (6-mer frequency, TF over GST control)"
4,CACGCC,"1.12 fold enrichment (6-mer frequency, TF over GST control)"
5,ATCCAA,"1.15 fold enrichment (6-mer frequency, TF over GST control)"
6,CTGATC,"1.16 fold enrichment (6-mer frequency, TF over GST control)"
7,TTCACC,"1.35 fold enrichment (6-mer frequency, TF over GST control)"
8,CATCTG,"1.24 fold enrichment (6-mer frequency, TF over GST control)"
9,TATCCC,"1.63 fold enrichment (6-mer frequency, TF over GST control)"
10,CTCGCT,"1.81 fold enrichment (6-mer frequency, TF over GST control)"
11,ATTTGT,"1.36 fold enrichment (6-mer frequency, TF over GST control)"
12,TTTGTC,"1.35 fold enrichment (6-mer frequency, TF over GST control)"
13,TGACAA,"1.18 fold enrichment (6-mer frequency, TF over GST control)"
14,TATGCA,"1.24 fold enrichment (6-mer frequency, TF over GST control)"
15,ACAAAC,"1.15 fold enrichment (6-mer frequency, TF over GST control)"
16,TTAAGT,"1.06 fold enrichment (6-mer frequency, TF over GST control)"
17,TGCGGA,"1.35 fold enrichment (6-mer frequency, TF over GST control)"
18,GCTCTT,"1.58 fold enrichment (6-mer frequency, TF over GST control)"
19,CGACGC,"1.11 fold enrichment (6-mer frequency, TF over GST control)"
20,AACTTC,"2.4 fold enrichment (6-mer frequency, TF over GST control)"

row,Sequence,binding signal
1,GACCTA,"1.18 fold enrichment (6-mer frequency, TF over GST control)"
2,CCCAAC,"1.13 fold enrichment (6-mer frequency, TF over GST control)"
3,TTAGAA,"1 fold enrichment (6-mer frequency, TF over GST control)"
4,ACATTC,"1.41 fold enrichment (6-mer frequency, TF over GST control)"
5,CTCAGT,"1.16 fold enrichment (6-mer frequency, TF over GST control)"
6,CCCACT,"1.36 fold enrichment (6-mer frequency, TF over GST control)"
7,CAATAG,"1.07 fold enrichment (6-mer frequency, TF over GST control)"
8,TTGATC,"1.21 fold enrichment (6-mer frequency, TF over GST control)"
9,CGCTGC,"1.12 fold enrichment (6-mer frequency, TF over GST control)"
10,AAGGTA,"1.1 fold enrichment (6-mer frequency, TF over GST control)"
11,CATTCA,"1.17 fold enrichment (6-mer frequency, TF over GST control)"
12,TCTCCG,"1.51 fold enrichment (6-mer frequency, TF over GST control)"
13,ACCTGA,"1.06 fold enrichment (6-mer frequency, TF over GST control)"
14,CAAACC,"1.16 fold enrichment (6-mer frequency, TF over GST control)"
15,TAAGCT,"1.21 fold enrichment (6-mer frequency, TF over GST control)"
16,CTGGTC,"1.11 fold enrichment (6-mer frequency, TF over GST control)"
17,TGCCCG,"1.16 fold enrichment (6-mer frequency, TF over GST control)"
18,CCGACG,"1.27 fold enrichment (6-mer frequency, TF over GST control)"
19,GCTTGG,"1.19 fold enrichment (6-mer frequency, TF over GST control)"
20,TACCCA,"1.01 fold enrichment (6-mer frequency, TF over GST control)"

# Target: T2, ELK1 (Homo sapiens, UniProt P19419 1-428)
# T2 sequence: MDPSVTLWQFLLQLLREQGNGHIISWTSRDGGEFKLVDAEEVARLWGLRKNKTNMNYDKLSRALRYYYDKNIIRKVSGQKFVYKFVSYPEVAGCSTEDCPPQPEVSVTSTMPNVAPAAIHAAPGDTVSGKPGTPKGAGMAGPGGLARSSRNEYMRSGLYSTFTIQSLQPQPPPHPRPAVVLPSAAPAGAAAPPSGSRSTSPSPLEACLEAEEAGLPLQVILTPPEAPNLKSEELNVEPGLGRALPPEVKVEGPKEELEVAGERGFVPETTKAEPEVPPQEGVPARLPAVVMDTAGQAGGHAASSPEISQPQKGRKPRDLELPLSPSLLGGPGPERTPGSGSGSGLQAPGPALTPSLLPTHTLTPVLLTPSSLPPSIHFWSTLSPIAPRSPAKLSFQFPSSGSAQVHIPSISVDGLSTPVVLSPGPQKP
# Experiment: as above
# Conditions: protein: recombinant; tags: N-terminal GST; dsDNA, one strand shown
# In short: as §1
row,Sequence,binding signal
1,TTTTAG,"1.07 fold enrichment (6-mer frequency, TF over GST control)"
2,TGTACC,"1.36 fold enrichment (6-mer frequency, TF over GST control)"
3,CCCTAA,"1.19 fold enrichment (6-mer frequency, TF over GST control)"
4,CACGCC,"1.25 fold enrichment (6-mer frequency, TF over GST control)"
5,ATCCAA,"1.19 fold enrichment (6-mer frequency, TF over GST control)"
6,CTGATC,"1.54 fold enrichment (6-mer frequency, TF over GST control)"
7,TTCACC,"1.39 fold enrichment (6-mer frequency, TF over GST control)"
8,CATCTG,"1.23 fold enrichment (6-mer frequency, TF over GST control)"
9,TATCCC,"1.65 fold enrichment (6-mer frequency, TF over GST control)"
10,CTCGCT,"1.67 fold enrichment (6-mer frequency, TF over GST control)"
11,ATTTGT,"1.36 fold enrichment (6-mer frequency, TF over GST control)"
12,TTTGTC,"1.21 fold enrichment (6-mer frequency, TF over GST control)"
13,TGACAA,"1.19 fold enrichment (6-mer frequency, TF over GST control)"
14,TATGCA,"1.24 fold enrichment (6-mer frequency, TF over GST control)"
15,ACAAAC,"1.15 fold enrichment (6-mer frequency, TF over GST control)"
16,TTAAGT,"1.3 fold enrichment (6-mer frequency, TF over GST control)"
17,TGCGGA,"1.27 fold enrichment (6-mer frequency, TF over GST control)"
18,GCTCTT,"1.55 fold enrichment (6-mer frequency, TF over GST control)"
19,CGACGC,"1.11 fold enrichment (6-mer frequency, TF over GST control)"
20,AACTTC,"2.53 fold enrichment (6-mer frequency, TF over GST control)"

row,Sequence,binding signal
1,GACCTA,"1.07 fold enrichment (6-mer frequency, TF over GST control)"
2,CCCAAC,"1.14 fold enrichment (6-mer frequency, TF over GST control)"
3,TTAGAA,"1.02 fold enrichment (6-mer frequency, TF over GST control)"
4,ACATTC,"1.32 fold enrichment (6-mer frequency, TF over GST control)"
5,CTCAGT,"1.21 fold enrichment (6-mer frequency, TF over GST control)"
6,CCCACT,"1.45 fold enrichment (6-mer frequency, TF over GST control)"
7,CAATAG,"1.07 fold enrichment (6-mer frequency, TF over GST control)"
8,TTGATC,"1.22 fold enrichment (6-mer frequency, TF over GST control)"
9,CGCTGC,"1.04 fold enrichment (6-mer frequency, TF over GST control)"
10,AAGGTA,"1.08 fold enrichment (6-mer frequency, TF over GST control)"
11,CATTCA,"1.14 fold enrichment (6-mer frequency, TF over GST control)"
12,TCTCCG,"1.49 fold enrichment (6-mer frequency, TF over GST control)"
13,ACCTGA,"1.12 fold enrichment (6-mer frequency, TF over GST control)"
14,CAAACC,"1.15 fold enrichment (6-mer frequency, TF over GST control)"
15,TAAGCT,"1.24 fold enrichment (6-mer frequency, TF over GST control)"
16,CTGGTC,"1.23 fold enrichment (6-mer frequency, TF over GST control)"
17,TGCCCG,"1.16 fold enrichment (6-mer frequency, TF over GST control)"
18,CCGACG,"1.15 fold enrichment (6-mer frequency, TF over GST control)"
19,GCTTGG,"1.15 fold enrichment (6-mer frequency, TF over GST control)"
20,TACCCA,"1.09 fold enrichment (6-mer frequency, TF over GST control)"

# Target: T3, GABPA (Homo sapiens, UniProt Q06546 1-454)
# T3 sequence: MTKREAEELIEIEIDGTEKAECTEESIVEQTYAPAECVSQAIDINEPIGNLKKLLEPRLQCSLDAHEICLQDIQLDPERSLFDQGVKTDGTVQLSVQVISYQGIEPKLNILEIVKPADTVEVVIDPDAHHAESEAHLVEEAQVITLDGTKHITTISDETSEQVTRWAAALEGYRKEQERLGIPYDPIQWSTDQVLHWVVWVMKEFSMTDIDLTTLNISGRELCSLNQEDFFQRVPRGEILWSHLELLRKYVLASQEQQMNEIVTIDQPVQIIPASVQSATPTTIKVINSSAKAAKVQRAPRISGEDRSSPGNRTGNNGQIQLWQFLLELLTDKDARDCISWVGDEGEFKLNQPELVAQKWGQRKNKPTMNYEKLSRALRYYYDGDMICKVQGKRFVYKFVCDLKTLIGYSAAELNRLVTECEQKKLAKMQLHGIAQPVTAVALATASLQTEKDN
# Experiment: as above
# Conditions: protein: recombinant; tags: N-terminal GST; dsDNA, one strand shown
# In short: as §1
row,Sequence,binding signal
1,TTTTAG,"1.19 fold enrichment (6-mer frequency, TF over GST control)"
2,TGTACC,"1.29 fold enrichment (6-mer frequency, TF over GST control)"
3,CCCTAA,"1.15 fold enrichment (6-mer frequency, TF over GST control)"
4,CACGCC,"1.27 fold enrichment (6-mer frequency, TF over GST control)"
5,ATCCAA,"1.18 fold enrichment (6-mer frequency, TF over GST control)"
6,CTGATC,"1.4 fold enrichment (6-mer frequency, TF over GST control)"
7,TTCACC,"1.34 fold enrichment (6-mer frequency, TF over GST control)"
8,CATCTG,"1.37 fold enrichment (6-mer frequency, TF over GST control)"
9,TATCCC,"1.53 fold enrichment (6-mer frequency, TF over GST control)"
10,CTCGCT,"1.72 fold enrichment (6-mer frequency, TF over GST control)"
11,ATTTGT,"1.34 fold enrichment (6-mer frequency, TF over GST control)"
12,TTTGTC,"1.19 fold enrichment (6-mer frequency, TF over GST control)"
13,TGACAA,"1.32 fold enrichment (6-mer frequency, TF over GST control)"
14,TATGCA,"1.24 fold enrichment (6-mer frequency, TF over GST control)"
15,ACAAAC,"1.14 fold enrichment (6-mer frequency, TF over GST control)"
16,TTAAGT,"1.16 fold enrichment (6-mer frequency, TF over GST control)"
17,TGCGGA,"1.2 fold enrichment (6-mer frequency, TF over GST control)"
18,GCTCTT,"1.52 fold enrichment (6-mer frequency, TF over GST control)"
19,CGACGC,"1.04 fold enrichment (6-mer frequency, TF over GST control)"
20,AACTTC,"2.41 fold enrichment (6-mer frequency, TF over GST control)"
